{"source": "PubChem BioAssay AID2530", "about": "(National Center for Advancing Translational Sciences (NCATS), 2010)", "note": "Inconclusive results are not listed. Unmarked numbers belong to inactive results. Active and inactive are the calls of the source. The call rests on the fitted dose curve; in most records, active means well fitted inhibition curve with a large enough effect; inconclusive means small, poorly fitted or top-dose-only effect; inactive means flat fitted curve, though single readings scatter. Potency means the concentration at half of the fitted maximal effect."}
{"target": "Luciferin 4-monooxygenase (Photuris pensylvanica) (UniProt Q27757)", "assay": "Secondary Assay for Luciferase (Kinase-Glo TM) Inhibition Counterscreen;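 on activity, negative = inhibition: 0% = DMSO only and -100% = 40 µM SIB 1757 full inhibition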", "settings": "Kinase-Glo luciferase enzyme, luminescence; series mostly up to 58.1 µM; activity, negative = inhibition: at the top concentration", "summary_of_the_method": "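Kinase-Glo firefly-type luciferase with 10 uM ATP in 50 mM imidazole pH 7.2, 50 mM KCl, 7 mM MgCl2, 0.01% Tween 20, 0.05% BSA. Luminescence read after 8 min at ambient temperature, normalized to DMSO and 40 uM SIB 1757, then Hill-fitted.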", "units": {"activity, negative = inhibition": "%"}}
{"smiles": "c1c2c(cc3sc(N4CCCCC4)nc13)OCO2", "Potency": "10.3 µM (active)"}
{"smiles": "Cc1occc1C(=O)O/N=C(\\N)c1ccccc1", "Potency": "6.51 µM (active)"}
{"smiles": "Cn1c2cc(S(C)=O)sc2c2cnn(Cc3cccc(O)c3)c(=O)c21", "note": "(centres undefined)", "activity, negative = inhibition": 1.28}
{"smiles": "O=C1c2ccccc2C(=O)C1c1ccnc2ccccc12", "activity, negative = inhibition": -23.6}
{"smiles": "O=C1CCc2cc(S(=O)(=O)Nc3cccnc3)ccc2N1", "activity, negative = inhibition": -1.37}
{"smiles": "Cc1ccc(NS(=O)(=O)c2cc3c(cc2Cl)NC(=O)CO3)cc1C", "activity, negative = inhibition": -2.48}
{"smiles": "c1ccc(-c2nc(-c3ccccn3)no2)cc1", "Potency": "3.66 µM (active)"}
{"smiles": "Cc1ccc(NS(=O)(=O)c2ccc(-c3ccccc3)cc2)cc1C", "activity, negative = inhibition": 3.13}
{"smiles": "Cc1ccccc1OC1=NS(=O)(=O)c2ccccc21", "activity, negative = inhibition": -2.81}
{"smiles": "COc1ccc(OC2=NS(=O)(=O)c3ccccc32)cc1", "activity, negative = inhibition": -2.4}
{"smiles": "COc1cc(N2C(=O)c3ccccc3C2=O)c2ncccc2c1", "activity, negative = inhibition": -2.36}
{"smiles": "O=C1c2ccccc2C(=O)N1c1ccc2ccccc2n1", "activity, negative = inhibition": -1.93}
{"smiles": "Nc1cc(S(=O)(=O)N2CCN(S(=O)(=O)c3ccc4c(c3)OCCO4)CC2)ccn1", "activity, negative = inhibition": -17.1}
{"smiles": "Cc1ccc(NS(=O)(=O)c2ccc3c(ccn3C)c2)cc1C", "activity, negative = inhibition": 1.35}
{"smiles": "CSc1cc2c(s1)c1cnn(Cc3cccc(O)c3)c(=O)c1n2C", "activity, negative = inhibition": -1.24}
{"smiles": "O=C(c1ccccc1)n1c(=S)nc2ccccn21", "Potency": "5.17 µM (active)"}
{"smiles": "O=c1c2ccccc2cnn1-c1nc2ccccc2[nH]1", "Potency": "2.59 µM (active)"}
{"smiles": "O=C1c2ccccc2C(=O)N1c1cnc2ccccc2c1", "activity, negative = inhibition": 0.332}
{"smiles": "CCOc1ccc(C(=O)O/N=C(\\N)c2ccccn2)cc1", "Potency": "5.8 µM (active)"}
{"smiles": "COc1cc(F)c(S(=O)(=O)N2CCCN(S(=O)(=O)c3cccc(N)c3)CC2)c(F)c1", "activity, negative = inhibition": -0.216}
{"smiles": "O=C1c2ccccc2C(=O)N1c1ccccc1O", "activity, negative = inhibition": -2.87}
{"smiles": "CC(=O)N(C1=C(Cl)C(=O)c2ccccc2C1=O)C1CCCCC1", "activity, negative = inhibition": -12.8}
{"smiles": "O=C1c2ccccc2C(=O)N1c1cccc(=O)[nH]1", "activity, negative = inhibition": -2.84}
{"smiles": "Cc1ccc(OC2=NS(=O)(=O)c3ccccc32)cc1", "activity, negative = inhibition": -1.98}
{"smiles": "O=C1CCc2cc(S(=O)(=O)Nc3ccncc3)ccc2N1", "activity, negative = inhibition": -2.9}
{"smiles": "O=C1CCc2cc(S(=O)(=O)Nc3ccc(F)cc3)ccc2N1", "activity, negative = inhibition": -1.28}
{"smiles": "COc1ccc(N=Nc2n(C)c3ccccc3[n+]2C)cc1", "Potency": "10.3 µM (active)"}
{"smiles": "O=C1c2ccccc2C(=O)N1Cc1ccccn1", "activity, negative = inhibition": -3.08}
{"smiles": "O=C1C=CC(=O)N1c1cccc(-c2ccccc2)c1", "activity, negative = inhibition": -3.96}
{"smiles": "O=C1c2ccccc2C(=O)N1Cc1ccncc1", "activity, negative = inhibition": -0.589}
{"smiles": "O=C1CCc2cc(S(=O)(=O)Nc3ccccc3-c3ccccc3)ccc2N1", "activity, negative = inhibition": -0.997}
{"smiles": "Oc1ccc(C23CC4CC(CC(C4)C2)C3)cc1O", "activity, negative = inhibition": -1.06}
{"smiles": "O=C1c2ccccc2C(=O)N1c1cccnc1", "activity, negative = inhibition": -2.37}
{"smiles": "Cc1ccccc1-c1nc(-c2ccccn2)no1", "Potency": "4.61 µM (active)"}
{"smiles": "Cc1ccc(NS(=O)(=O)c2cc3c(cc2N(C)C)NC(=O)CC3)cc1C", "activity, negative = inhibition": 0.348}
{"smiles": "Cc1ccc(NS(=O)(=O)c2cccc(C(=O)O)c2)cc1C", "activity, negative = inhibition": -3.53}
{"smiles": "Cc1ccc(NS(=O)(=O)c2cc3c(cc2F)NC(=O)CC3)cc1C", "activity, negative = inhibition": 2.32}
{"smiles": "C[C@]12CC[C@@H]3c4cc(O)c(O)cc4CC[C@H]3[C@@H]1CC[C@@H]2O", "activity, negative = inhibition": -6.33}
{"smiles": "Cc1ccc(NS(=O)(=O)c2cc3c(cc2N2CCCCC2)NC(=O)CC3)cc1C", "activity, negative = inhibition": -1.98}
